JMJD2A Tudor: qHTS Assay for Inhibitors of JMJD2A-Tudor Domain; AlphaScreen JMJD2A-Tudor / H3K4me3 peptide binding; Potency, µM (top dose mostly 114 µM), for the others: at the top dose activity change, negative = inhibition, hits mostly inhibitors; 4.4% of 390,000 active; AID 504339, 2011; further: on the % scale 0 is the no-effect control and ±100 the full control effect; nearly all actives have a fitted effect of over 50% in size
G9a inh: qHTS Assay for Inhibitors of Histone Lysine Methyltransferase G9a; G9a H3K9 monomethylation, AlphaScreen, 2 h; Potency, µM (doses to about 102 µM), for inactives: at the highest dose activity, negative = inhibition, usual class: inhibitors; Histone-lysine N-methyltransferase EHMT2 (Homo sapiens), Q96KQ7; AID 504332, 2011; 8.8% of 350,000 active; further: on the % scale 0 is the no-effect control and ±100 the full control effect; nearly all actives have a fitted effect of over 75% in size
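AlphaScreen read-out: biotin-H3K9 peptide (500 nM) methylation by 20 nM enzyme with 20 uM SAM, 2 h at room temperature after 15 min compound preincubation; anti-monomethyl H3K9 antibody plus donor/acceptor beads, 10 min dark.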
HP1b binding inh: HTS for Inhibitors of HP1-beta Chromodomain Interactions with Methylated Histone Tails | Potency, µM (doses to about 114 µM), without a hit: top-dose activity change, negative = inhibition, most hits filed as inhibitors | 0.56% of 390,000 active | AID 540317, 2011 | Chromobox protein homolog 1 (Homo sapiens), P83916 | AlphaScreen HP1-beta / biotin-H3K9me3 peptide binding; further: nearly all actives have a fitted effect of over 70% in size
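Compound inhibition of the preformed complex between 50 nM HP1-beta and 50 nM biotinylated H3K9me3 peptide was read by AlphaScreen. Buffer was PBS pH 7.4 with 0.01% Tween-20. Incubations ran 30 min at room temperature, with 10 ug/mL donor/acceptor beads.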
PLK1 PBD inh: qHTS for Inhibitors of PLK1-PDB (polo-like kinase 1 - polo-box domain): Primary Screen; Potency, µM, without a hit: max response, negative = inhibition, most hits filed as inhibitors; Plk1 PBD binding of FITC phosphopeptide, fluorescence polarization; AID 720504, 2013; Serine/threonine-protein kinase PLK1 (Homo sapiens), P53350; 2.8% of 360,000 active; further: series mostly up to about 57 µM; on the % scale 0 is the no-effect control and ±100 the full control effect; nearly all actives have a fitted effect of over 65% in size
Sfp inh: qHTS Assay for Inhibitors of Bacillus subtilis Sfp phosphopantetheinyl transferase (PPTase); AID 1490, 2009; 4'-phosphopantetheinyl transferase ffp (Bacillus subtilis), Q9F4F7; Potency, µM, for the others: largest response in the series, negative = inhibition, hits mostly inhibitors; Biochemical Sfp PPTase activity, qHTS; 3.5% of 310,000 active;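 further: the enzyme is Sfp with the accession as filed and its product quenches rhodamine fluorescence; 0% = enzyme reaction without inhibitor and -100% = no enzyme wells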
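Sfp 15 nM + cpd, 15 min RT; start w/ rhodamine-CoA 5 uM, BHQ-2-YbbR 12.5 uM (final); 50 mM Hepes pH 7.6, 10 mM MgCl2, 0.01% NP-40, 0.01% BSA; read 525/598 nm at 0 and 30 min.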
BAZ2B inh: qHTS Assay for Inhibitors of BAZ2B; AlphaScreen BAZ2B-H3K14Ac peptide displacement; Potency, µM (top dose mostly 114 µM), without a hit: at the top dose activity change, negative = inhibition, most hits filed as inhibitors; 4.4% of 360,000 active; further: on the % scale 0 is the no-effect control and ±100 the full control effect; nearly all actives have a fitted effect of over 60% in size
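AlphaScreen luminescence quantifies BAZ2B engagement of H3K14Ac peptide; the protein and biotinylated peptide are both at 50 nM final, buffer PBS pH 7.4 with 0.01% Tween-20, all steps at room temperature.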
TbPYK confirm: qHTS of Trypanosoma Brucei Inhibitors: Confirmatory Assay for Cherry-picked Compounds. shares compounds with PLK1 PBD inh. recombinant TbPYK, Kinase-Glo ATP luminescence. Potency, µM (highest dose often 76.9 µM), inactives show at the highest dose activity change, negative = inhibition, usual class: inhibitors. 67% of 890 active; further: on the % scale 0 is the no-effect control and ±100 the full control effect; nearly all actives have a fitted effect of over 70% in size
TbPYK orthogonal: qHTS of Trypanosoma Brucei Inhibitors: Orthogonal Assay for Cherry-picked Compounds; recombinant TbPYK, ADP-Glo luminescence, 60 min; 62% of 890 active; Potency, µM (top dose mostly 76.9 µM), for the others: at the top dose activity change, negative = inhibition, usual class: inhibitors; shares compounds with PLK1 PBD inh; AID 720584, 2013; further: on the % scale 0 is the no-effect control and ±100 the full control effect; nearly all actives have a fitted effect of over 75% in size
Active calls of the source: *; ! = a repeat was not active; [ ] = dose if it differs, or a comment. A selection: hits, their analogues and other compounds. The true share with any hit is near 12%. The call rests on the fitted dose curve; in most records, active means well fitted curve in the direction sought with a large enough effect; inconclusive means small, poorly fitted or top-dose-only effect, or another doubt; inactive means no such curve, though single readings can be large; an effect the other way counts as inactive or inconclusive. Potency means the concentration at half of the fitted maximal effect.

CC1CN(C(=S)NC(=O)c2ccco2)CC(C)O1 (stereo unspecified) was read as JMJD2A Tudor inconclusive, G9a inh inconclusive, HP1b binding inh 22%, PLK1 PBD inh -3%, Sfp inh inconclusive and BAZ2B inh 5%.
Screening CC1(C)OC(=O)C(=Cc2ccc(-c3ccc(S(N)(=O)=O)cc3)o2)C(=O)O1 returned JMJD2A Tudor -8%, G9a inh 35µM*, HP1b binding inh -14%, PLK1 PBD inh 1.3µM*, Sfp inh 56µM*, BAZ2B inh -19%, TbPYK confirm 13µM* and TbPYK orthogonal 16µM*.
For COc1ccc(/C=N/NC(=O)c2ccc(Br)o2)cc1Cn1cc([N+](=O)[O-])cn1 the results were JMJD2A Tudor -6%, G9a inh -32%[59 µM], HP1b binding inh 22%, PLK1 PBD inh -2%, Sfp inh -4% and BAZ2B inh -27%.
`Cc1ccc(/C=N/NC(=O)CSc2nnc(-c3ccc(Cl)cc3)n2-c2ccc(Cl)cc2)o1` gave JMJD2A Tudor -10%, G9a inh -3%[59 µM], HP1b binding inh 26%, PLK1 PBD inh -9%, Sfp inh inconclusive and BAZ2B inh 3%.
`C[C@@]1(C(NS(=O)(=O)c2cccc3cccnc23)c2ccc(-c3ccccc3)cc2)C[C@H]1C1CCCCC1` (stereo partly specified) gave Sfp inh 24%.
Screening COc1cc2ccc(=O)oc2c(O)c1O returned JMJD2A Tudor 6.3µM*, HP1b binding inh 0%, PLK1 PBD inh -4%, Sfp inh 40µM*!, TbPYK confirm 28µM* and TbPYK orthogonal 35µM*.
COc1ccc(N2CSC3=C(C#N)C(c4cc(OC)c(OC)cc4OC)CC(=O)N3C2)c(OC)c1 (stereo unspecified) was read as JMJD2A Tudor 20µM*, G9a inh 3.5µM*, HP1b binding inh 20µM*, PLK1 PBD inh 12µM*, Sfp inh 3.5µM*, BAZ2B inh 45µM*, TbPYK confirm 0.63µM* and TbPYK orthogonal 2.8µM*.
CCOC(=O)C1CCN(Cc2nc3ccccc3c(=O)n2-c2ccc(OCC)cc2)CC1 was read as JMJD2A Tudor -11%, G9a inh 9%[59 µM], HP1b binding inh 31%, PLK1 PBD inh -2%, Sfp inh -9% and BAZ2B inh -6%.
Screening Cc1ccc(S(=O)(=O)N2CCN(C(=O)c3ccco3)CC2)cc1 returned JMJD2A Tudor inconclusive, G9a inh -4%, HP1b binding inh -8%, PLK1 PBD inh -25%, Sfp inh 5% and BAZ2B inh -13%.
`COCCn1c(SCCN2CCOCC2)nc2c1c(=O)[nH]c(=O)n2C` gave JMJD2A Tudor -22%, G9a inh 11µM*, HP1b binding inh -16%, PLK1 PBD inh 12µM*, Sfp inh 13µM*, BAZ2B inh 8%, TbPYK confirm 10µM* and TbPYK orthogonal 14µM*.
`O=C(CCCn1c(=S)[nH]c2ccsc2c1=O)Nc1ccc2c(c1)OCCO2` gave JMJD2A Tudor -30%, G9a inh 3.5µM*, HP1b binding inh 9%, PLK1 PBD inh -7%, Sfp inh inconclusive, BAZ2B inh -11%, TbPYK confirm 10µM* and TbPYK orthogonal 14µM*.
For Cc1sc2ncn(CC(=O)Nc3ccc(C(C)C)cc3)c(=O)c2c1S(=O)(=O)N1CCN(c2ncccn2)CC1 the results were JMJD2A Tudor -22%, G9a inh -30%[59 µM], HP1b binding inh 10% and BAZ2B inh -5%.
CSc1ccccc1OCc1cc(C(=O)N(C)Cc2ccc(C)o2)no1 was read as JMJD2A Tudor -28%, G9a inh 50µM*, HP1b binding inh -9%, PLK1 PBD inh -17%, Sfp inh 20µM*, BAZ2B inh -24%, TbPYK confirm inconclusive and TbPYK orthogonal inconclusive.
COc1ccc(N2CSC3=C(C#N)C(c4ccc(OC)c(OC)c4)CC(=O)N3C2)c(OC)c1 (stereo unspecified) was read as JMJD2A Tudor 20µM*, G9a inh 2.5µM*, HP1b binding inh inconclusive, PLK1 PBD inh 7.5µM*, Sfp inh 3.2µM*, BAZ2B inh inconclusive, TbPYK confirm 0.79µM* and TbPYK orthogonal 5µM*.
`COc1ccc(CCNC(=O)C(=O)c2c[nH]c3ccccc23)cc1` gave G9a inh 26%[59 µM] and Sfp inh 23%.
For CCn1c(N)c(C(=O)NCc2cccnc2)sc1=S the results were JMJD2A Tudor -8%, G9a inh -5%[59 µM], HP1b binding inh -8%, PLK1 PBD inh -27%, Sfp inh -13% and BAZ2B inh -33%.
For Cc1[nH]cnc1C(=O)N/N=C/c1c(Cl)cccc1Cl the results were JMJD2A Tudor -27%, G9a inh 1%[12.7 µM], HP1b binding inh 4%, PLK1 PBD inh 1%, Sfp inh 3%, BAZ2B inh inconclusive, TbPYK confirm 20µM* and TbPYK orthogonal 12%.
`CCOCCCNC1=C(Cl)C(=O)c2ccccc2C1=O` gave JMJD2A Tudor 13µM*, HP1b binding inh 18µM*, PLK1 PBD inh 21µM*, Sfp inh 45µM*, BAZ2B inh 40µM*, TbPYK confirm inconclusive and TbPYK orthogonal inconclusive.
For CCc1nc2ccc(C(=O)NCc3ccc(OC)c(OC)c3)cc2nc1CC the results were JMJD2A Tudor -12%, G9a inh 6%[59 µM], HP1b binding inh 24% and BAZ2B inh 1%.

Screening results from PubChem BioAssay.
